The record followed here is PubChem BioAssay (NCI).

SMILES strings stand for the structures. Values joined by “and” are separate entries in the source; they are usually repeats but may differ in a detail not shown here. Equal entries are not always repeated. About 83,000 compounds went through this panel and 20% of them were active in at least one assay; those are over-represented in the sample as a whole.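 Single-dose data. Exposure time 48 hours. Values below 10 considered active.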 Active and inactive are the calls of the source.

Test systems include SR leukemia; RPMI-8226 leukemia; OVCAR-8 ovarian; OVCAR-5 ovarian; OVCAR-4 ovarian; SK-OV-3 ovarian; IGROV1 ovarian; OVCAR-3 ovarian; HS 578T breast; NCI/ADR-RES ovarian; T-47D breast; BT-549 breast; MDA-MB-435 melanoma; SW-620 colon; MCF7 breast; HCT-116 colon; HCC-2998 colon; KM12 colon.
What all share (test): NCI-60 one-dose screen, 48 h (100 = growth as untreated, 0 = no growth, -100 = all killed)
Holding throughout (conditions): 10 µM unless noted

For the molecule `COc1cc(/C=C/C(=O)c2ccc(NC(=O)CSc3nnc(-c4cc(-c5ccccc5)nc5ccccc45)n3-c3ccccc3)cc2)cc(OC)c1OC`, the growth with SR leukemia was 58% (inactive); in the assay on RPMI-8226 leukemia, 72.3% (inactive); in the assay with OVCAR-8 ovarian, 86.9% (inactive); in the assay with OVCAR-5 ovarian, 93.6% (inactive); in the assay with OVCAR-4 ovarian, 103% (inactive); in the assay with SK-OV-3 ovarian it was 101% (inactive). For the same molecule, the growth was 110% (inactive) with IGROV1 ovarian; 98.5% (inactive) in the assay with OVCAR-3 ovarian; 90.4% (inactive) with HS 578T breast; 86.7% (inactive) with NCI/ADR-RES ovarian; 73% (inactive) in the assay on T-47D breast; 90.7% (inactive) in the assay with BT-549 breast. Also, the growth with MDA-MB-435 melanoma is 92.2% (inactive); in the assay with SW-620 colon it was 90.5% (inactive); in the assay with MCF7 breast, 74.3% (inactive); with HCT-116 colon it was 79% (inactive); in the assay with HCC-2998 colon, 88.3% (inactive); with KM12 colon it was 63.5% (inactive).
Consider `O=C(Nc1ccc(Cl)c(Cl)c1)Nc1ccc(Cl)c(Cl)c1`, for which the growth in the assay on SR leukemia is -16.6% (active) and 28.9% (inactive); with RPMI-8226 leukemia it was -36.5% (active) and 10.6% (inactive); with OVCAR-8 ovarian, -78.7% (active) and 23.2% (inactive); in the assay on OVCAR-5 ovarian it was -85.3% (active) and 41.8% (inactive); in the assay with OVCAR-4 ovarian, -86.4% (active); in the assay with SK-OV-3 ovarian, -87% (active) and 29.5% (inactive). Further, the growth in the assay on IGROV1 ovarian was -86.4% (active) and 4.75% (active); in the assay with OVCAR-3 ovarian it was -95.3% (active) and 6.41% (active); in the assay with HS 578T breast it was -45% (active) and 48.8% (inactive); in the assay on NCI/ADR-RES ovarian, -54.9% (active) and 14.6% (inactive); in the assay with T-47D breast, -51.5% (active) and 12.6% (inactive); in the assay with BT-549 breast it was -83.3% (active) and 37.7% (inactive). Moreover, the growth in the assay on MDA-MB-435 melanoma is -80.9% (active) and 13.6% (inactive); in the assay on SW-620 colon it was -60.5% (active) and 19.3% (inactive); in the assay with MCF7 breast it was -75.9% (active) and 13.6% (inactive); with HCT-116 colon, -89.9% (active) and 4.25% (active); in the assay with HCC-2998 colon, -95.9% (active) and 22.8% (inactive); in the assay with KM12 colon, -96.3% (active) and 14% (inactive).
On to `c1ccc(Cc2cccc[n+]2C(c2ccccc2)c2ccccc2)cc1`, for which the growth was 32.4% (inactive) in the assay on SR leukemia; 12.3% (inactive) with RPMI-8226 leukemia; 57.2% (inactive) in the assay with OVCAR-8 ovarian; 71.5% (inactive) in the assay on OVCAR-5 ovarian; 28.2% (inactive) with OVCAR-4 ovarian; 52.1% (inactive) with SK-OV-3 ovarian. Moreover, the growth with IGROV1 ovarian is 62.3% (inactive); with OVCAR-3 ovarian, 44.6% (inactive); with HS 578T breast it was 90.6% (inactive); with NCI/ADR-RES ovarian, 104% (inactive); in the assay with T-47D breast, 3.66% (active); with BT-549 breast, 29.8% (inactive). Moreover, the growth is 40% (inactive) in the assay with MDA-MB-435 melanoma; 81.2% (inactive) in the assay with SW-620 colon; 34.6% (inactive) with MCF7 breast; 49.2% (inactive) in the assay on HCT-116 colon; 40.7% (inactive) in the assay on HCC-2998 colon; 42.4% (inactive) with KM12 colon.
Turning to `O=C1c2cccc3cccc(c23)C(=O)N1N1C(=O)c2cccc3c(N4CCNCC4)ccc(c23)C1=O`, the growth with SR leukemia was -6.4% (active); in the assay on RPMI-8226 leukemia, 68.8% (inactive); with OVCAR-8 ovarian, 82.6% (inactive); with OVCAR-5 ovarian, 121% (inactive); in the assay on OVCAR-4 ovarian, 116% (inactive); in the assay with SK-OV-3 ovarian, 104% (inactive). Further, the growth in the assay with IGROV1 ovarian is 91.2% (inactive); in the assay on OVCAR-3 ovarian, 101% (inactive); in the assay on HS 578T breast it was 85.9% (inactive); with NCI/ADR-RES ovarian, 82.6% (inactive); in the assay on T-47D breast, 93.6% (inactive); in the assay with BT-549 breast, 89.8% (inactive). In addition, the growth with MDA-MB-435 melanoma is 99.9% (inactive); with SW-620 colon, 78.7% (inactive); in the assay with MCF7 breast, 29% (inactive); in the assay with HCT-116 colon, 58.1% (inactive); with HCC-2998 colon, 79.4% (inactive); in the assay on KM12 colon, 82.2% (inactive).
Turning to `Cc1ccc(-c2nc3nc(-c4ccc(Br)cc4)nc(N4CCCNCC4)c3o2)cc1`, the growth is -32.2% (active) in the assay on SR leukemia; -36.9% (active) in the assay with RPMI-8226 leukemia; -45.6% (active) in the assay with OVCAR-8 ovarian; -44.4% (active) in the assay with OVCAR-5 ovarian; -94.2% (active) in the assay with OVCAR-4 ovarian; 110% (inactive) in the assay with SK-OV-3 ovarian. The growth in the assay with IGROV1 ovarian was -75.6% (active); in the assay on OVCAR-3 ovarian, -95.1% (active); in the assay with HS 578T breast it was -30.3% (active); in the assay with NCI/ADR-RES ovarian it was -64.8% (active); with T-47D breast, -8.11% (active); in the assay with BT-549 breast it was 99.5% (inactive). The growth in the assay on MDA-MB-435 melanoma is 7.5% (active); with SW-620 colon, -72.4% (active); with MCF7 breast, -75.8% (active); with HCT-116 colon, -79.8% (active); with HCC-2998 colon, -80.7% (active); in the assay on KM12 colon, -90.9% (active).
In the case of `COc1ccc(CCNC(=O)COc2cc3c(Nc4ccc(F)c(Cl)c4)ncnc3cc2OC)cc1OC`, the growth in the assay with SR leukemia is 82.3% (inactive); with RPMI-8226 leukemia it was 90.1% (inactive); in the assay with OVCAR-8 ovarian it was 103% (inactive); with OVCAR-5 ovarian, 65.4% (inactive); in the assay on OVCAR-4 ovarian, 92.4% (inactive); with SK-OV-3 ovarian it was 89.8% (inactive). Further, the growth with IGROV1 ovarian was 46.3% (inactive); in the assay with OVCAR-3 ovarian, 82.8% (inactive); in the assay with HS 578T breast, 92.4% (inactive); in the assay with NCI/ADR-RES ovarian, 85.6% (inactive); in the assay with T-47D breast, 70% (inactive); with BT-549 breast it was 99.5% (inactive). In addition, the growth with MDA-MB-435 melanoma is 97.2% (inactive); in the assay on SW-620 colon, 101% (inactive); with MCF7 breast, 91.9% (inactive); with HCT-116 colon, 107% (inactive); with HCC-2998 colon, 101% (inactive); in the assay with KM12 colon, 96.9% (inactive).
Turning to `C=C(C)[C@@H]1CC[C@]2(C(=O)O)CC[C@]3(C)[C@H](CC[C@@H]4[C@@]5(C)CCC(N)C(C)(C)[C@@H]5CC[C@]43C)[C@@H]12` (some centres undefined), the growth with SR leukemia is -8.86% (active); in the assay on RPMI-8226 leukemia it was -33.6% (active); in the assay with OVCAR-8 ovarian, 20.8% (inactive); in the assay with OVCAR-5 ovarian, 96.6% (inactive); in the assay with OVCAR-4 ovarian, 36.8% (inactive); with SK-OV-3 ovarian, 106% (inactive). Further, the growth with IGROV1 ovarian was 74.4% (inactive); with OVCAR-3 ovarian, -31.5% (active); in the assay on HS 578T breast, 93.1% (inactive); with NCI/ADR-RES ovarian it was 69.7% (inactive); in the assay with T-47D breast, -4.16% (active); in the assay with BT-549 breast, 101% (inactive). In addition, the growth in the assay with MDA-MB-435 melanoma was -51% (active); with SW-620 colon, 16.3% (inactive); in the assay on MCF7 breast it was 2.48% (active); with HCT-116 colon, 2.64% (active); in the assay with HCC-2998 colon, 23.8% (inactive); in the assay with KM12 colon, 24.2% (inactive).
For the molecule `Cc1nc2sc(C(=O)Nc3cccc4ccccc34)c(N)c2cc1C(=O)/C=C/c1ccccc1`, the growth is 13.2% (inactive) with SR leukemia; -27% (active) in the assay with RPMI-8226 leukemia; -13.9% (active) with OVCAR-8 ovarian; 13.6% (inactive) with OVCAR-5 ovarian; 34.6% (inactive) in the assay with OVCAR-4 ovarian; 27.1% (inactive) with SK-OV-3 ovarian. Also, the growth in the assay with IGROV1 ovarian is 4.15% (active); in the assay on OVCAR-3 ovarian, -67.8% (active); in the assay with HS 578T breast, 16.1% (inactive); with NCI/ADR-RES ovarian it was -11.3% (active); with T-47D breast, 14.5% (inactive); in the assay on BT-549 breast, -31.1% (active). Also, the growth in the assay with MDA-MB-435 melanoma is 1.56% (active); with SW-620 colon, -8.3% (active); with MCF7 breast, 4.27% (active); in the assay with HCT-116 colon it was -52.8% (active); in the assay with HCC-2998 colon, -85.4% (active); in the assay on KM12 colon, -43.7% (active).
